In PubChem BioAssay (NCI):
The panel holds about 79,000 compounds, 15% with a hit somewhere; the sample as a whole holds those more often. Values without a mark were called inactive. The source made the active and inactive calls. Rule as the data show it: active = growth inhibition above about 70%; inactive = the rest.

How the values were obtained:
[1] = NCI Yeast Anticancer Drug Screen. Data for the rad50 strain (AID 155);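 also: 0% = growth of vehicle-only cultures of the same strain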; conditions: S. cerevisiae rad50 strain growth inhibition, stronger effect = higher value
Summary of the method: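 Genetically altered yeast (DNA repair pathway); compound treatment; growth inhibition vs vehicle ctrl.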

[2] = NCI Yeast Anticancer Drug Screen. Data for the mec2-1 strain (AID 157); conditions: S. cerevisiae mec2-1 strain, stronger effect = higher value
Summary of the method: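 Vehicle-treated cultures served as reference for growth inhibition of compound-exposed mec2-1 yeast.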

[3] = NCI Yeast Anticancer Drug Screen. Data for the sgs1 mgt1 strain (AID 161);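 also: 0% = growth of cultures given vehicle only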; conditions: S. cerevisiae sgs1 mgt1 strain, stronger effect = higher value
Summary of the method: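 Read-out: growth inhibition vs vehicle controls. Cells: mutant yeast strain deficient in DNA damage repair.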

[4] = NCI Yeast Anticancer Drug Screen. Data for the cln2 rad14 strain (AID 165);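 also: 0% = growth equal to vehicle treated cultures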; conditions: S. cerevisiae cln2 rad14 strain, stronger effect = higher value
Summary of the method: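 Each compound was tested on cln2 rad14 yeast. Inhibition of growth was calculated against vehicle-exposed controls.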

[5] = NCI Yeast Anticancer Drug Screen. Data for the bub3 strain (AID 167); conditions: S. cerevisiae bub3 mutant strain, stronger effect = higher value
Summary of the method: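 Yeast carrying a defined mutation is treated with each compound, and growth is compared with that of vehicle-exposed cells to give inhibition.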

[6] = NCI Yeast Anticancer Drug Screen. Data for the mlh1 rad18 strain (AID 175); conditions: S. cerevisiae mlh1 rad18 strain growth inhibition, stronger effect = higher value
Summary of the method: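 Vehicle-treated cultures served as the reference for growth inhibition in a yeast strain carrying DNA damage repair alterations exposed to each compound.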

[7] = at 5.0 µM (retest, dose inferred, filed as 0.5)
[8] = at 50.0 µM (retest, dose inferred, filed as 5.0)

For `C1CCC2CC3(CCNCC3)CCC2C1` (configuration not stated), the growth inhibition [1, 7] was 14%, the growth inhibition [1, 8] was 55% and the growth inhibition ([1]; at 50.0 µM) was 75.2% (active). It also gave a growth inhibition [2, 7] of 9%, a growth inhibition [2, 8] of 55% and a growth inhibition ([2]; at 50.0 µM) of 55.4%. The growth inhibition [3, 7] was 16%, the growth inhibition [3, 8] was 79% (active) and the growth inhibition ([3]; at 50.0 µM) was 88.4% (active). The growth inhibition [4, 7] was 12%, the growth inhibition [4, 8] was 82% (active) and the growth inhibition ([4]; at 50.0 µM) was 83.7% (active). For the same molecule, the growth inhibition [5, 7] was 11%, the growth inhibition [5, 8] was 66% and the growth inhibition ([5]; at 50.0 µM) was 86.8% (active). For the same molecule, the growth inhibition [6, 7] was 9%, the growth inhibition [6, 8] was 73% (active) and the growth inhibition ([6]; at 50.0 µM) was 92% (active).
In the case of `OCCc1ccc(-n2cnc3c(Nc4ccc(Cl)cc4)ncnc32)cc1`, the growth inhibition [1, 7] is reported as -3%, the growth inhibition [1, 8] is reported as 95% (active) and the growth inhibition ([1]; at 50.0 µM) is reported as 47.2%. The growth inhibition [2, 7] was -4%, the growth inhibition [2, 8] was 95% (active) and the growth inhibition ([2]; at 50.0 µM) was 43%. The growth inhibition [3, 7] was -4%, the growth inhibition [3, 8] was 91% (active) and the growth inhibition ([3]; at 50.0 µM) was 44.8%. The growth inhibition [4, 7] was -18%, the growth inhibition [4, 8] was 94% (active) and the growth inhibition ([4]; at 50.0 µM) was 17.8%. For the same molecule, the growth inhibition [5, 7] was 7%, the growth inhibition [5, 8] was 96% (active) and the growth inhibition ([5]; at 50.0 µM) was 83.8% (active). For the same molecule, the growth inhibition [6, 7] was 3%, the growth inhibition [6, 8] was 95% (active) and the growth inhibition ([6]; at 50.0 µM) was 47%.
In the case of `CCOC(=O)C(C(=O)OCC)c1ccc([N+](=O)[O-])o1`, the growth inhibition [1, 7] is reported as 14%, the growth inhibition [1, 8] is reported as 82% (active) and the growth inhibition ([1]; at 50.0 µM) is reported as 86% (active). For the same molecule, the growth inhibition [2, 7] was -15%, the growth inhibition [2, 8] was 96% (active) and the growth inhibition ([2]; at 50.0 µM) was 86.4% (active). For the same molecule, the growth inhibition [3, 7] was 8%, the growth inhibition [3, 8] was 89% (active) and the growth inhibition ([3]; at 50.0 µM) was 89.2% (active). For the same molecule, the growth inhibition [4, 7] was 6%, the growth inhibition [4, 8] was 79% (active) and the growth inhibition ([4]; at 50.0 µM) was 81.9% (active). The growth inhibition [5, 7] was 0%, the growth inhibition [5, 8] was 94% (active) and the growth inhibition ([5]; at 50.0 µM) was 87.9% (active). For the same molecule, the growth inhibition [6, 7] was 3%, the growth inhibition [6, 8] was 96% (active) and the growth inhibition ([6]; at 50.0 µM) was 82.2% (active).
In the case of `COc1ccc(Oc2c(OC)cc(NCCCCCNC(C)C)c3ncccc23)cc1`, the growth inhibition [1, 7] is reported as 26%, the growth inhibition [1, 8] is reported as 72% (active) and the growth inhibition ([1]; at 50.0 µM) is reported as 91.9% (active). It also gave a growth inhibition [2, 7] of 13%, a growth inhibition [2, 8] of 52% and a growth inhibition ([2]; at 50.0 µM) of 67.9%. For the same molecule, the growth inhibition [3, 7] was 37%, the growth inhibition [3, 8] was 85% (active) and the growth inhibition ([3]; at 50.0 µM) was 93.7% (active). For the same molecule, the growth inhibition [4, 7] was 19%, the growth inhibition [4, 8] was 48% and the growth inhibition ([4]; at 50.0 µM) was 57.8%. For the same molecule, the growth inhibition [5, 7] was 29%, the growth inhibition [5, 8] was 69% and the growth inhibition ([5]; at 50.0 µM) was 81% (active). For the same molecule, the growth inhibition [6, 7] was 19%, the growth inhibition [6, 8] was 52% and the growth inhibition ([6]; at 50.0 µM) was 89.8% (active).
`COc1ccc(-n2c3c(c4c(N)ncnc42)CCCC3)cc1` showed a growth inhibition [1, 7] of -2%, a growth inhibition [1, 8] of -4% and a growth inhibition ([1]; at 50.0 µM) of -21.3%. The growth inhibition [2, 7] was -12%, the growth inhibition [2, 8] was -3% and the growth inhibition ([2]; at 50.0 µM) was -7.3%. The growth inhibition [3, 7] was 11%, the growth inhibition [3, 8] was -3% and the growth inhibition ([3]; at 50.0 µM) was -13%. The growth inhibition [4, 7] was -11%, the growth inhibition [4, 8] was 43% and the growth inhibition ([4]; at 50.0 µM) was -33%. For the same molecule, the growth inhibition [5, 7] was -2%, the growth inhibition [5, 8] was -13% and the growth inhibition ([5]; at 50.0 µM) was -69.2%. For the same molecule, the growth inhibition [6, 7] was 2%, the growth inhibition [6, 8] was -13% and the growth inhibition ([6]; at 50.0 µM) was -16.4%.
With `Cc1c(Cl)cccc1NC(=O)/C(Cl)=C(\Cl)C(=O)O` the growth inhibition [1, 7] was -1%, the growth inhibition [1, 8] was 33% and the growth inhibition ([1]; at 50.0 µM) was 99.5% (active). The growth inhibition [2, 7] was -1%, the growth inhibition [2, 8] was 41% and the growth inhibition ([2]; at 50.0 µM) was 99.8% (active). The growth inhibition [3, 7] was 1%, the growth inhibition [3, 8] was 74% (active) and the growth inhibition ([3]; at 50.0 µM) was 99.7% (active). The growth inhibition [4, 7] was 1%, the growth inhibition [4, 8] was 3% and the growth inhibition ([4]; at 50.0 µM) was 99.3% (active). For the same molecule, the growth inhibition [5, 7] was -3%, the growth inhibition [5, 8] was 18% and the growth inhibition ([5]; at 50.0 µM) was 99.7% (active). The growth inhibition [6, 7] was -6%, the growth inhibition [6, 8] was 39% and the growth inhibition ([6]; at 50.0 µM) was 99.5% (active).
In the case of `CCCCOC(=O)c1ccc(S(=O)(=O)c2ccc(C(=O)OCCCC)cc2)cc1`, the growth inhibition [1, 7] is reported as 3%, the growth inhibition [1, 8] is reported as -6% and the growth inhibition ([1]; at 50.0 µM) is reported as 1.7%. It also gave a growth inhibition [2, 7] of 3%, a growth inhibition [2, 8] of -3% and a growth inhibition ([2]; at 50.0 µM) of 28.4%. For the same molecule, the growth inhibition [3, 7] was 5%, the growth inhibition [3, 8] was -18% and the growth inhibition ([3]; at 50.0 µM) was 10%. For the same molecule, the growth inhibition [4, 7] was 5%, the growth inhibition [4, 8] was -11% and the growth inhibition ([4]; at 50.0 µM) was -13.1%. The growth inhibition [5, 7] was 4%, the growth inhibition [5, 8] was -1% and the growth inhibition ([5]; at 50.0 µM) was 77.7% (active). It also gave a growth inhibition [6, 7] of 2%, a growth inhibition [6, 8] of -3% and a growth inhibition ([6]; at 50.0 µM) of 11.1%.
In the case of `CC(=O)N(C1=CC(=O)c2ccccc2C1=O)c1ccc(C)cc1`, the growth inhibition [1, 7] is reported as 16%, the growth inhibition [1, 8] is reported as 99% (active) and the growth inhibition ([1]; at 50.0 µM) is reported as 98.4% (active). The growth inhibition [2, 7] was 31%, the growth inhibition [2, 8] was 97% (active) and the growth inhibition ([2]; at 50.0 µM) was 69.2%. The growth inhibition [3, 7] was 36%, the growth inhibition [3, 8] was 93% (active) and the growth inhibition ([3]; at 50.0 µM) was 91.6% (active). It also gave a growth inhibition [4, 7] of 5%, a growth inhibition [4, 8] of 46% and a growth inhibition ([4]; at 50.0 µM) of 57.3%. The growth inhibition [5, 7] was 37%, the growth inhibition [5, 8] was 94% (active) and the growth inhibition ([5]; at 50.0 µM) was 93.5% (active). For the same molecule, the growth inhibition [6, 7] was 27%, the growth inhibition [6, 8] was 97% (active) and the growth inhibition ([6]; at 50.0 µM) was 58.1%.
With `Cc1ccc(C2=Nc3c(c(C)nn3-c3ccccc3)N=C(C(=O)O)C2)cc1` the growth inhibition [1, 7] was 1%, the growth inhibition [1, 8] was 78% (active) and the growth inhibition ([1]; at 50.0 µM) was 76.2% (active). The growth inhibition [2, 7] was -23%, the growth inhibition [2, 8] was 87% (active) and the growth inhibition ([2]; at 50.0 µM) was 82.9% (active). The growth inhibition [3, 7] was -3%, the growth inhibition [3, 8] was 62% and the growth inhibition ([3]; at 50.0 µM) was 88.4% (active). For the same molecule, the growth inhibition [4, 7] was -4%, the growth inhibition [4, 8] was 92% (active) and the growth inhibition ([4]; at 50.0 µM) was 87.5% (active). For the same molecule, the growth inhibition [5, 7] was 2%, the growth inhibition [5, 8] was 89% (active) and the growth inhibition ([5]; at 50.0 µM) was 83.4% (active). For the same molecule, the growth inhibition [6, 7] was -12%, the growth inhibition [6, 8] was 86% (active) and the growth inhibition ([6]; at 50.0 µM) was 59.3%.
